Records with an inconclusive call do not appear. Calls of active or inactive are those of the source. Calls come from the whole dose curve; as a rule, active = well fitted inhibition curve with a large enough effect; inconclusive = small, poorly fitted or top-dose-only effect; inactive = no such curve, though single readings can be large or run the other way.
Target: Ubiquitin carboxyl-terminal hydrolase 2 (Homo sapiens) (UniProt O75604)
Assay: Confirmation Concentration-response Assay for Inhibitors of Ubiquitin-specific Protease USP2a
Details: USP2 core, Ub-PLA2 coupled fluorescence, NBD C6-HPC
Text: NIH Molecular Libraries Screening Centers Network [MLSCN] NIH Chemical Genomics Center [NCGC] MLSCN Grant: XO1-MH079852-01 PI Name: Nicholson, Ben. Progenra Inc, Malvern, PA NCGC Assay Overview: Homeostasis of cellular proteins is maintained through a combination of synthesis and degradation. The pathway that accounts for the majority of protein degradation is the ubiquitin-proteasomal pathway. Ubiquitin (Ub) is highly conserved in all cells and the generation of a multi-Ub chain typically targets proteins for degradation by the proteasome. However, ubiquitination is highly reversible and dynamic. […] Thus, this coupled assay gives a fluorescent read-out, which is generated through the cleavage of the PLA2 reporter enzyme. […]
NCGC Assay Protocol Summary: The assay buffer, prepared fresh at the day of the assay, contains 20mM Tris-HCl pH 8.0, 2mM CaCl2, 2mM beta-Mercaptoethanol, 0.1% DMSO. […] Plates were read immediately (0 Hour) on an Envision (Perkin Elmer) plate reader using the following wavelengths Ex 460nm /Em 535nm. Then, the assay plates were incubated for 2.5 hours and read again on the Envision using the same settings Data were normalized to the to AC100 inhibition (NEM). Concentration-response curves were fitted to the normalized data and the concentration-response curves were then classified based on curve quality (r2), response magnitude and degree of measured activity. […]

Sequence of Ubiquitin carboxyl-terminal hydrolase 2 (Homo sapiens) (O75604 whole entry, looked up): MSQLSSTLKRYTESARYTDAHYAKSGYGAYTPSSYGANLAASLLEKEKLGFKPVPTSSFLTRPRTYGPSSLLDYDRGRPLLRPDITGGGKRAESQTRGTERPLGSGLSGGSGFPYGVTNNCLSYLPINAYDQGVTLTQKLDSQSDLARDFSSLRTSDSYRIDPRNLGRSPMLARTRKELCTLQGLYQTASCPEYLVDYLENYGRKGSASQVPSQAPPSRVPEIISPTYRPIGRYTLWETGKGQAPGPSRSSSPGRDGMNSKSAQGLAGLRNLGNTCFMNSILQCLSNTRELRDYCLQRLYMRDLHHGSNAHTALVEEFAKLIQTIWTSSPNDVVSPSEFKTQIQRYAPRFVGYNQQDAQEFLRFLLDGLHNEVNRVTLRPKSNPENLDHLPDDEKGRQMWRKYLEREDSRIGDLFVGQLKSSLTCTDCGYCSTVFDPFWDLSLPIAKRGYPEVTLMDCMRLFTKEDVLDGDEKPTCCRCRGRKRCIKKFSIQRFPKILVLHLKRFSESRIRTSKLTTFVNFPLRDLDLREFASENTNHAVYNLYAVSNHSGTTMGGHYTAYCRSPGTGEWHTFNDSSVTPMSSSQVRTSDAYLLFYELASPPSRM

## Cc1ccc2scc(N3CCN(C)CC3)c(=O)c2c1
  Potency: 12.6 µM (active)
